± gives the standard deviation.
test system: OVCAR-3-derived ovarian cancer stem-like cells (spheroids); experiment: cell growth relative to untreated control; higher = more growth (less inhibition); settings: 2.29 µM; 96 h
In short: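 Percent growth was calculated against untreated wells once blanks were subtracted and Grubbs outliers removed. The cells were OVCAR-3 spheroid-derived stem-like cells, trypsinized and plated at 50,000 cells/mL in stem cell medium on ultra-low attachment 96-well plates for a 24 h preincubation. They were then exposed to compounds at 2.29 uM for 96 h at 37°C, 5% CO2, in 4 replicate wells, and viability was measured by TOX8 resazurin fluorescence (ex 560/em 590 nm) after 4 h.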

SMILES | cell growth [%]
COc1cc(C(O)CCBr)c(OC)cc1C (stereo not given) | 86.9 ± 26
C=C1C(=O)O[C@@H]2/C=C(/C)C(=O)C[C@H]3OC(C)(C)O[C@]3(C)C[C@@H](OC(=O)/C(C)=C\C)[C@@H]12 | 90.5 ± 31
COc1cc2c[n+](C)c3c4cc5c(cc4ccc3c2cc1OC)OCO5 | 48.7 ± 21
CN1CCN(CCNc2ccc(CO)c3sc4ccccc4c(=O)c23)CC1 | 49.7 ± 14
c1ccc2c(c1)nnn1c3cnccc3nc21 | 58.8 ± 9.3
CCCCC(/C=N/N=C(N)N)CC.Cc1cc(O)c(C(C)C)cc1S(=O)(=O)O | 91.8 ± 17
Cc1ccc([N+](=O)[O-])cc1NC(=O)c1cccc([N+](=O)[O-])c1O | 146 ± 41
COc1ccc(N=C2C(=Nc3ccc(OC)cc3)N(c3ccc(N(C)C)cc3)C(=S)N2c2ccc(OC)cc2)cc1 | 72.3 ± 12
COC1=CC(=O)c2c(ccc3ncnc(N)c23)C1=O | 79.1 ± 20
C=C1CC(COc2cc(=O)oc3ccccc23)(c2ccccc2)OC1=O (stereo not given) | 76.3 ± 22
Nc1ccc2c(c1)CN1C(=O)c3ccccc3C1=N2 | 72.9 ± 5.6
CCN(CC)CCNc1ccc2nc(C)n3c4ccc(OC)cc4c(=O)c1c23 | 34.8 ± 9.9
CN(C)c1ccc(/C=c2/sc3nc(=O)c(-c4ccccc4NC(=O)C(F)(F)F)nn3c2=O)cc1 | 83.4 ± 18
Cc1c2ccnc(C(N)=O)c2c(C)c2c1[nH]c1ccccc12 | 113 ± 10
COC1(O)C(=O)c2ccccc2OC1(OC)c1ccccc1 (stereo not given) | 118 ± 26
N#CC(c1ccccc1)N(CCCCCCN(C(=O)c1ccccc1)C(C#N)c1ccccc1)C(=O)c1ccccc1 (stereo not given) | 122 ± 23
Nc1nc(SCc2ccccc2Cl)c2ncn(C3OC(CO)C(O)C3O)c2n1 (stereo not given) | 177 ± 61
CCSC(=O)N1c2ccc(OC)cc2C=CC1C#N (stereo not given) | 52.9 ± 11
CN(C)c1ccc(/C=C2/C=Cc3ccccc32)cc1 | 101 ± 8.1
N[C@H](C(=O)O)[C@@H]1CC(Cl)=NO1 | 85.3 ± 21

SMILES | cell growth [%]
COC(=O)C1=CC(=O)C(C(=O)Nc2ccc(OC)cc2)C(c2ccccc2)O1 (stereo not given) | 96.3 ± 45
COC1OC(COCc2ccc(Cl)cc2)C(OCc2ccc(Cl)cc2)C1O (stereo not given) | 110 ± 26
COc1ccc2oc(-c3ccncc3)cc(=O)c2c1 | 122 ± 9.1
CCCC(=O)[O-].[Na+] | 88.2 ± 19
CC(C)(C)c1ccc(O)c(CN(Cc2cc(C(C)(C)C)ccc2O)C2CCCCC2)c1 | 145 ± 56
C[n+]1c(-c2ccc(/C=C/C=N/NC(=O)c3ccc(C(=O)N/N=C/C=C/c4ccc(-c5cn6ccccc6[n+]5C)cc4)cc3)cc2)cn2ccccc21 | 138 ± 18
COc1ccc2cccc(C(=N)c3ccc(C)c4c3CCC4)c2c1 | 95.3 ± 25
COc1cc2cc(c1Cl)N(C)C(=O)C[C@H](OC(=O)[C@H](C)N(C)C(C)=O)[C@]1(C)O[C@H]1[C@H](C)[C@@H]1C[C@@](O)(NC(=O)O1)[C@H](OC)/C=C/C=C(\C)C2 | 22.5 ± 4.8
Nc1ccc2c(c1)S(=O)(=O)c1cc(N)ccc1-2 | 112 ± 21
COC(=O)c1[nH]c(=S)[nH]c(=O)c1-c1ccc(Cl)cc1 | 37.8 ± 14
CCCCCCCCCCCCC(O)C(=O)O (stereo not given) | 115 ± 19
CN(C)c1cccc(/C=C(\C#N)c2ccccc2)c1 | 66.6 ± 7.2
CN=c1sc2c(n1C)C(=O)c1ccccc1C2=O | 83.2 ± 26
NC(=O)c1csc(C2OC(CO)C(O)C2O)n1 (stereo not given) | 90.6 ± 11
O=S(=O)(O)c1cc(N=Nc2cc(S(=O)(=O)O)c3cccnc3c2O)ccc1/C=C/c1ccc(N=Nc2cc(S(=O)(=O)O)c3cccnc3c2O)cc1S(=O)(=O)O | 93.7 ± 14
O=C1c2ccccc2C(=O)c2sc(Nc3ccc(Cl)c(Cl)c3)nc21 | 9.6 ± 7
CC(C)(C)C1CCC2(CC1)CCN(CCCN1CCOCC1)CC2 | 119 ± 12
C=C1C(=O)OC2/C=C(/CO)[C@@H](OC(C)=O)C[C@H](O)/C(C)=C\[C@@H](OC(=O)[C@@H](C)CC)[C@@H]12 (stereo not given in full) | 100 ± 50
Nc1nc(N)c2cc(Sc3cccc(C(F)(F)F)c3)ccc2n1 | 94.4 ± 24
C=CCOC1OC(CO[Si](C)(C)C(C)(C)C)C(OCc2ccccc2)C(OCc2ccccc2)C1OCc1ccccc1 (stereo not given) | 116 ± 18

Source: the supplement of paper PMC3484114
